# In PubChem BioAssay (Tox21):
# Inconclusive results are not listed. Unmarked numbers belong to inactive results. Calls follow the shape of the dose curve; as a rule, active = well fitted activation curve with a large enough effect in the signal ratio in the repeat runs (not every such curve was filed as active); inconclusive = weak or mixed curves, or effect the other way; inactive = flat fitted curve, though single readings scatter; the % refers to the signal ratio.
# Experiment: qHTS assay to identify small molecule agonists of the endoplasmic reticulum stress response signaling pathway (AID 1159516)
# Conditions: ESRE-bla HeLa, ER stress beta-lactamase reporter, 5 h; series mostly up to 61 µM; activation: at the top concentration
# Method in brief: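 Using a HeLa line with an ESRE-driven beta-lactamase gene, agonist activity was measured by FRET substrate fluorescence (460 and 530 nm emission) after cells were treated with compounds for 5 hr at 37 C and 5% CO2.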
# % is scaled to controls: 0 for no effect and ±100 for the full control effect.
row,SMILES,activation
1,Cc1cccc(C)c1NC(=O)CC12CCCN1CCC2,-2.97%
2,C[C@@H]1C[C@H]2[C@@H]3C[C@H](F)C4=CC(=O)C(Cl)=C[C@]4(C)[C@@]3(F)[C@@H](O)C[C@]2(C)[C@@]1(O)C(=O)CO,-0.922%
3,C=CC(=O)OCCCl,-3.49% [at 78.8 µM]
4,C[N+]1(CC2COC(c3ccccc3)(c3ccccc3)O2)CCCCC1 (stereo not drawn),-0.164% [at 28.5 µM]
5,CO[Si](C)(OC)c1ccccc1,-1.55%
6,CC(C)[C@H]1CC[C@@H](C)CC1=O,4.68%
7,Cc1nc(C2CCCCC2)c(-c2ccc(S(N)(=O)=O)c(F)c2)o1,-3.69%
8,CCOC(=O)COC(=O)c1ccccc1C(=O)OCC,2.14%
9,CCOC(=O)c1cnc2c(cnn2CC)c1NN=C(C)C,2.54%
10,CC(=O)c1ccc2ccccc2c1,1.11%
11,COc1ccc2cc1Oc1cc3c(cc1OC)CC[N+](C)(C)[C@H]3Cc1ccc(cc1)Oc1c(OC)c(OC)cc3c1[C@@H](C2)[N+](C)(C)CC3,-5.15%
12,O=S(=O)(O)c1cccc2ccccc12,-0.152%
13,C1CCC2(CCCCO2)OC1,2.59%
14,C[C@H]1C[C@H]2[C@@H]3CCC4=CC(=O)C=C[C@]4(C)[C@H]3C(=O)C[C@]2(C)[C@@]1(O)C(=O)CO,0.583%
15,CC1=NN(c2cc(S(=O)(=O)O)ccc2Cl)C(=O)C1N=Nc1ccccc1 (stereo not drawn),-1.06%
16,O=S(=O)(O)c1cccc(S(=O)(=O)O)c1,7.21%
17,Nc1ccncc1N,5.11%
18,CCN(Cc1ccccc1)c1ccccc1,0.189%
19,CC[N+](CC)(CC(=O)Nc1c(C)cccc1C)Cc1ccccc1 (tested in a mixture with another compound),0.469%

row,SMILES,activation
1,CN(C)CCCN(C)CCCN(C)C,-0.231%
2,Cc1ccnc(NS(=O)(=O)c2ccc(N)cc2)n1,-0.929%
3,CCCCCCCCCCCCCCCCCCO,-4.11%
4,O=C(O)Cc1csc(-c2ccc(Cl)cc2)n1,-1.45%
5,NC(=O)N1c2ccccc2CC(=O)c2ccccc21,3.37%
6,CCCCCC(C)N (stereo not drawn),0.0591%
7,Nc1ccn([C@@H]2O[C@H](CO)[C@@H](O)[C@@H]2O)c(=O)n1,-0.215%
8,CN1CCC(=C2c3ccccc3CCc3cccnc32)CC1,1.79%
9,CCCCc1nc(Cl)c(CO)n1Cc1ccc(-c2ccccc2-c2nn[nH]n2)cc1,-2.26%
10,c1ccc2sc(SN3CCOCC3)nc2c1,5.86%
11,CCN(C=O)CC,-1.22% [at 78.8 µM]
12,CC(=O)C1CCCCC1=O (stereo not drawn),-1.71%
13,COc1cc(-c2ccc(=O)[nH]n2)ccc1OC(F)F,-3.41%
14,CCCc1ncc(C[n+]2ccccc2C)c(N)n1,-0.847%
15,O=C(CO)[C@@H](O)[C@H](O)[C@H](O)CO,1.32% [at 78.8 µM]
16,CC(CC=O)CC(C)(C)C (stereo not drawn),-0.826%
17,Clc1cc(Cl)c(Cl)nc1Cl,-1.57%
18,CCNS(=O)(=O)c1ccc(C)cc1,2.82% [at 78.8 µM]
19,Cc1coc2ccccc2c1=O,0.596%
